# Neddyl block = cullin neddylation inhibition; actives 0.58% (n = 360,000); calls only at 25 µM; P61081+Q13564; TR-FRET cullin neddylation, biochemical; in the data active means inhibition above about 36%
# Target sequence (P61081 whole entry, looked up): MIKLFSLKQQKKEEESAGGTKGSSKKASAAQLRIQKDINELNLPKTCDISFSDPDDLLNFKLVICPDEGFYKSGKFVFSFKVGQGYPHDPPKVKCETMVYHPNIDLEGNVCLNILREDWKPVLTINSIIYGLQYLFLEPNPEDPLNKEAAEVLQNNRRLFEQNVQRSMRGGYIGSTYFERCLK
# Target sequence (Q13564 whole entry, looked up): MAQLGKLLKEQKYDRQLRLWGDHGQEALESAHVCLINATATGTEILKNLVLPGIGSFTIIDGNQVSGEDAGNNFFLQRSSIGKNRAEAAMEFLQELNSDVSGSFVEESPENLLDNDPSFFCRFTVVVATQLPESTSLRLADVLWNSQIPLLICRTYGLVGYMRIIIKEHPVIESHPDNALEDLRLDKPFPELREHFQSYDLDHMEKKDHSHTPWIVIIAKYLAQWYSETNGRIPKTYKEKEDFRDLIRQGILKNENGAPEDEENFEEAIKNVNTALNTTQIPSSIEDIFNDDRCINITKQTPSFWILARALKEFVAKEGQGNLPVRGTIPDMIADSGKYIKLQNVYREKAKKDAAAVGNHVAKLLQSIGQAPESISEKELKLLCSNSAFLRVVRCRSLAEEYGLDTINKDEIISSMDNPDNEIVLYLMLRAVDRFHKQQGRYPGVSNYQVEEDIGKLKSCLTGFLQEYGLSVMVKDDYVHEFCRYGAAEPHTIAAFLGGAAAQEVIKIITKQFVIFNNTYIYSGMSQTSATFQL
# proKLK7 act = activators of human kallikrein-7 zymogen | activation, % at 7 µM | actives 0.9% (n = 370,000) | AID 652039 | purified proKLK7, EDANS-DABCYL substrate fluorescence; 100% is mature enzyme control, 0% vehicle | P49862;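 active means activation above the mean of all tested compounds plus 3 SD, computed per campaign excluding outliers beyond control limits, cut at about 13% in these data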
# FAS-TE inh = inhibitors of human fatty acid synthase thioesterase domain | P49327 | recombinant FAS-TE, OMFH fluorogenic substrate, fluorescence endpoint | inhibition, % at 15 µM | actives 0.67% (n = 360,000);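 active means compounds whose normalised, plate-corrected inhibition of enzyme fluorescence in the single-dose primary screen is 50% or more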;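 further: 0% = DMSO with enzyme and 100% = substrate without enzyme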
# PfG6PD inh = PfG6PD (Plasmodium falciparum) enzyme inhibition. PfGluPho enzyme, NADPH resazurin-diaphorase fluorescence. inhibition, % at 20 µM. actives 0.78% (n = 350,000);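 active means inhibition reaching at least a set limit at 20 µM in the primary screen, cut at about 59% in these data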;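 further: 0% = DMSO wells with substrate and 100% = DMSO wells lacking glucose-6-phosphate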
# proKLK7 act conf = proKLK7 activation, confirmation; purified proKLK7, EDANS-DABCYL substrate fluorescence; scaled: vehicle 0, mature enzyme 100; actives 68% (n = 3,200); AID 686949; activation, % at 7 µM; shares compounds with proKLK7 act;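 active means activation, as change over the incubation, above the mean of all tested compounds plus 3 SD, cut at about 13% in these data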
# EDANS interfere = counter-screen for kallikrein-7 activators: EDANS-DABCYL optical interference | actives 80% (n = 3,200) | EDANS-DABCYL substrate fluorescence interference, no enzyme, 4 h; solvent 0%, active enzyme control 100% | shares compounds with proKLK7 act | AID 686952 | activation, % at 7 µM;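 active means activation above the all-compound mean plus 3 SD, ignoring values outside control-based bounds, cut at about 4.8% in these data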;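 further: value is the 4 h activation minus the activation read at time zero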
# K7 EDANS ctr = counter-screen for kallikrein-7 activators: EDANS-DABCYL interference, dose response; shares compounds with proKLK7 act; EDANS-DABCYL peptide fluorescence interference, no enzyme; EC50, µM; actives 20% (n = 250); AID 720493;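 active means compounds that raise the fluorescence signal in this interference counterscreen, with EC50 at or below 10 µM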;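 further: intact quenched peptide substrate alone read at 355 nm excitation and 520 nm emission; signal is fluorescence gain from T0 to T4 after four hours at room temperature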
# Active calls of the source: *; i = inactive; / = no result given. Compounds with a hit are over-represented: about 2.7% of the library has one in this group of screens.
SMILES,Neddyl block,proKLK7 act,FAS-TE inh,PfG6PD inh,proKLK7 act conf,EDANS interfere,others
O=C(CC1Sc2ccccc2NC1=O)OCc1cc(=O)oc2cc(O)ccc12 (stereo unspecified),/,188.4*,5.3,-15.8,271.6*,279.0*,
O=C(Cc1cc(=O)oc2cc(O)ccc12)N[C@@H](Cc1c[nH]c2ccccc12)C(=O)O,/,15.7*,0.2,-10.9,90.5*,90.2*,
N#Cc1ccccc1NC(=S)NC(=O)c1cccs1,i,14.4*,1.4,18.3,13.9*,16.3*,
Cc1cccn2c(=O)c3cc(C(=O)NC4CCCC4)c(=N)n(CC4CCCO4)c3nc12 (stereo unspecified),/,81.0*,-2.2,5.2,-30.5,-34.0,
O=C(Nc1ccc(F)cc1F)C1CCN(c2nnc(-n3cccc3)s2)CC1,/,0.1,/,/,/,/,
O=C(NC(NC(=S)Nc1ccccc1C(=O)O)C(Cl)(Cl)Cl)c1ccco1 (stereo unspecified),/,-0.5,0.3,27.0,/,/,
O=C1[C@@H](C2CC2)[C@@H]2c3ccccc3C=NN2[C@@H]2c3ccccc3C=NN12,/,-0.1,/,/,/,/,
O=C(COC(=O)CSc1ccc([N+](=O)[O-])cc1)NCCC1=CCCCC1,i,1.2,2.6,11.6,/,/,
Cc1cc(O)ccc1N1C(=O)c2cccc3cc([N+](=O)[O-])cc(c23)C1=O,i,0.4,-3.2,4.6,/,/,
COc1ccc(C2CC(c3ccccc3)=NN2S(=O)(=O)c2ccccc2)c(OC)c1 (stereo unspecified),i,0.5,34.4,2.1,/,/,
C=CCn1c(-c2cccs2)nc2nc3ccccc3nc21,/,21.6*,-3.2,14.2,70.2*,82.5*,
CCOc1ccc(NC(=O)c2cn(-c3ccc(OCC)cc3)c(=O)c3cc(OC)c(OC)cc23)cc1,i,-0.2,11.0,9.5,/,/,
C#CC1(O)C2C=C(OC)C(=O)C1C(c1ccccc1)C2C (stereo unspecified),/,0.2,/,/,/,/,
Cc1cc(=O)oc2cc(O)cc(OCc3ccccc3)c12,/,35.4*,7.5,47.4,65.8*,77.8*,
COC(=O)C1=C(C(=O)OC)[C@@H]2N(Cc3ccccc3)c3ccccc3[C@@]23C[C@@H](C(=O)OC)N(C(=O)c2cccs2)C3=N1,i,0.9,23.4,5.3,/,/,
CCOc1cc(/C=N/NC(=O)C(=O)N/N=C/c2ccc(O)c(OCC)c2)ccc1O,i,15.9*,-7.5,-7.2,-21.5,-8.3,
N=C1c2c(cc(=O)n3c2[nH]c2ccccc23)CN1CCN1CCOCC1,/,14.9*,-3.1,9.0,-5.7,-6.0,
CCc1nc(CN2CCCC(C(=O)c3ccc4c5c(cccc35)CC4)C2)c(C)[nH]1 (stereo unspecified),/,15.3*,-0.7,2.4,-4.0,0.1,
N#CC1=C(N)C(C#N)(C#N)[C@H](c2ccncc2)[C@H]2CN(C(=O)OCc3ccccc3)CC=C12,i,30.7*,13.5,-3.9,26.7*,21.5*,
COCc1cn([C@H]2C[C@@H]3O[C@H](CO)CC[C@@H]3O[C@@H]2CCc2ccc(-c3ccc(OC)cc3)cc2)nn1,/,-0.2,/,/,/,/,
CCc1c(C)sc(NC(=O)OC)c1C(N)=O,i,0.1,-9.2,-0.1,/,/,
CN1CCSc2ccc(C(=O)NCc3ccccc3)cc21,/,42.9*,-2.0,47.0,5.8,24.1*,
CCOC1=C2[C@@H](CN(S(=O)(=O)c3ccc(C)cc3)[C@H]2c2ccc(CC)cc2)[C@H]2C(=O)N(C)C(=O)[C@H]2C1,i,-0.2,18.3,/,/,/,
COc1ccc(S[C@]2(C(=O)NCCCN(C)C)CC(=O)N[C@@H]2c2ccc(OC)cc2)cc1,/,-0.1,/,/,/,/,
CC(=O)Oc1cc(OC(C)=O)c2c(=O)c(-c3ccc4c(c3)OCCCO4)c(C)oc2c1,/,29.5*,-0.9,-11.3,169.0*,137.3*,
SMILES,Neddyl block,proKLK7 act,FAS-TE inh,PfG6PD inh,proKLK7 act conf,EDANS interfere,others
COc1cccc(C=Nc2ccccc2C(=O)Nc2nccs2)c1OC,i,25.4*,13.1,-7.0,-64.7,-48.7,
COc1ccc2oc(C(=O)Nc3nnc(C)s3)c(C)c2c1,i,20.8*,-8.2,-6.8,0.9,3.5,
O=c1c2ccccc2[nH]c(=S)n1CCCN1CCOCC1,i,-0.2,-3.2,7.0,/,/,
Cc1ccc2nc(N3CCN(C(=O)CCCC(=O)O)CC3)nc(-c3ccccc3)c2c1,/,2.5,-0.6,-10.9,/,/,
O=C(COC(=O)c1cc(Cl)ccc1O)NCC1CCCO1 (stereo unspecified),i,46.4*,-3.2,-12.1,80.4*,82.8*,
COC(=O)[C@@H]1Cc2c([nH]c3ccccc23)C2CCC(=O)N21 (stereo partly specified),i,0.1,-3.1,8.6,/,/,
Cc1[nH]nc2c1C(c1ccsc1)C1=C(CC(C)(C)CC1=O)N2 (stereo unspecified),/,13.6*,-1.0,-9.3,13.0*,17.2*,
OCCCCc1nccc2c1[nH]c1ccccc12,/,35.5*,-5.1,-4.4,29.3*,37.0*,
CC(=O)Nc1c(OC(C)=O)ccc2c(C)cc(=O)oc12,/,175.2*,-5.9,6.1,489.4*,514.8*,
Cc1cc(C(=O)NNC(=S)NCC(C)C)no1,i,-0.4,-6.4,-2.4,/,/,
Cc1ccc(-c2nnc(SCC(=O)Nc3ccc(-c4nc5ccc(C)cc5s4)cc3)n2Cc2ccco2)cc1,/,103.9*,/,/,93.7*,116.3*,
Nc1c(C(=O)N2CCOCC2)sc2nc3c(cc12)CCC3,i,0.0,-2.9,-18.3,/,/,
CCOC(=O)Cc1nc(N2CCCN(C(C)=O)CC2)c2c(C)c(C(=O)OCC)sc2n1,/,1.9,/,/,/,/,
CC1(C(=O)Nc2ccc3ccccc3c2)CCC(=O)N1C1CCN(Cc2ccccc2)CC1 (stereo unspecified),i,0.7,0.9,/,/,/,
COc1ccc(-c2noc(C3CCCN(C(=O)Nc4ccc(C)c(F)c4)C3)n2)cc1 (stereo unspecified),/,0.1,/,/,/,/,
CCc1cc2c(nc1CC)CCCN2S(=O)(=O)c1ccc(C#N)cc1,/,0.8,/,/,/,/,
CN(C)Cc1c(O)ccc2c(=O)c(-c3ccc(Cl)cc3)coc12,/,33.0*,0.1,-9.0,39.0*,37.1*,
CC1=C2NC(N)=[N+](Cc3ccccc3)CC2n2c(=O)n(-c3ccccc3)c(=O)n2C1 (stereo unspecified),/,-0.2,/,/,/,/,
COc1ccc(-c2cc(=O)oc3c(C)c(O)ccc23)cc1,/,-64.1,2.7,-22.7,/,/,
COc1cc(NC(=O)c2ccco2)c(OC)cc1NC(=O)CCC(=O)Nc1cc(C)ccc1C,/,31.3*,-5.7,13.4,13.7*,-7.4,K7 EDANS ctr=i
COc1ccc2c(c1)[C@H]1[C@H](CO2)[C@H](c2ccccc2)[C@]2(C)C(=O)Nc3ccccc3C(=O)N12,i,-0.7,44.1,-1.7,/,/,
COc1ccc(-n2c(COc3ccc(Cl)cc3)nnc2SCC(=O)Nc2ccc3c(c2)OCO3)cc1,/,0.5,/,/,/,/,
Cc1ccc(S(=O)(=O)N2C[C@H]3C(=O)C[C@@H](c4ccccc4)N(S(=O)(=O)c4ccc(C)cc4)[C@H]3C[C@H]2c2cccs2)cc1,i,-0.6,37.0,/,/,/,
